According to PubChem BioAssay AID868 (SRMLSC, 2007):
Out of some 190,000 compounds screened, about 3,500 (1.8%) were called active.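 The calls were made as follows: active = inhibition above a set limit, 3 SD over mean compound inhibition (cut at about 8.4% in these data); inactive = the rest.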 The list comes from a sample in which actives are over-represented; it also holds similar structures and randomly drawn compounds.

assay: inhibitors of the yeast RAM network, primary screen, dse1pr::URA3 reporter, 5-FOA selection (AID 868);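 also: 0% = DMSO-only wells with no growth and 100% = 10 µM 1-NA-PP1 full growth; inhibition rescues growth on 5-FOA so higher OD means more RAM inhibition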; settings: S. cerevisiae dse1pr::URA3 reporter, 5-FOA growth OD615, 2 d; at 50 µM; stronger effect = higher value; analog-sensitive cbk1-as2 kinase mutant strain

Compound | inhibition
COc1ccc(C(=O)Oc2cc(/C=N/NS(=O)(=O)c3ccc(C)cc3)ccc2OC)cc1 | 5.34% (inactive)
Cc1cccc(-n2cnc(C(=O)NNC(=S)Nc3ccccc3)c2)n1 | 1.6% (inactive)
COc1ccc(C)cc1NC(=S)Nc1ccccc1SC | 0.14% (inactive)
CCN(C(=O)COC(=O)/C=C/c1nc2ccccc2s1)C1CCS(=O)(=O)C1 (stereo unspecified) | 2.32% (inactive)
CCCCNC(=O)c1c[nH]c2ccc(S(=O)(=O)Nc3ccc(OCC)cc3)cc2c1=O | 5.33% (inactive)
CN(C)c1nnnn1-c1ccc(Cl)cc1 | -0.37% (inactive)
COc1ccccc1CNC(=O)CCCn1c(=O)c2ccccc2n(CC(=O)NC2CCCC2)c1=O | 1.5% (inactive)
NS(=O)(=O)c1ccc(CCNC(=O)c2ccc([N+](=O)[O-])cc2[N+](=O)[O-])cc1 | 0% (inactive)
CN(CC(=O)N1CCN(c2ccccc2)CC1)S(=O)(=O)c1cccs1 | 1.71% (inactive)
C=CCOc1c(CNn2cn[nH]c2=S)cccc1OC | 0.75% (inactive)
CC(C)CCN1C(=O)c2ccc(C(=O)Nc3cccc(S(N)(=O)=O)c3)cc2C1=O | 9.03% (active)
O=C(CSc1nc2ccccc2[nH]1)N/N=C/C=C\c1ccccc1[N+](=O)[O-] | 0.9% (inactive)
Cc1ccc(S(=O)(=O)Nc2nc(C)cc(-n3nc(C)cc3C)n2)cc1 | 2.7% (inactive)
CCOC(=O)c1sc2nc(C)nc(SCC(N)=O)c2c1C | 1.57% (inactive)
COC(=O)C1=C(C)N(C)C(=S)NC1c1cc(OC)ccc1OC (stereo unspecified) | 0.25% (inactive)
CC(C)(C)NC(=O)COC(=O)c1cc(Br)ccc1Cl | -0.13% (inactive)
COc1ccccc1NC(=O)CN1CCN(S(=O)(=O)c2ccc(Br)cc2)CC1 | 0.23% (inactive)
OCCC1CN(Cc2ccccc2-c2ccco2)CCN1Cc1ccsc1 (stereo unspecified) | 0.13% (inactive)
O=C(Nc1ccc(N2CCN(C(=O)c3cccs3)CC2)cc1)c1cccnc1Cl | 0.88% (inactive)
CC1CC(C)(C)NC(=S)N1CCC(=O)N1CCN(Cc2ccccc2)CC1 (stereo unspecified) | -0.49% (inactive)
C=CS(=O)c1sc(Cl)c(N2CCOCC2)c1[N+](=O)[O-] (stereo unspecified) | -1.6% (inactive)

Compound | inhibition
CCOC(=O)C/C(C)=N\Nc1ccc([N+](=O)[O-])cc1[N+](=O)[O-] | 0% (inactive)
CN(C)C(CNC(=O)Cc1ccc([N+](=O)[O-])cc1)c1ccccc1 (stereo unspecified) | -0.62% (inactive)
Cn1nnnc1-c1cc(Cl)cc(Cl)c1 | -0.86% (inactive)
Fc1cccc2ncnc(OCc3ccccc3)c12 | 3.63% (inactive)
COc1ccc(C(=O)OCC(=O)NCC2CCCCC2)cc1S(=O)(=O)N1CCCc2ccccc21 | 2.15% (inactive)
Cc1c(Nc2cc(N3CCCC(C)C3)c3nonc3c2[N+](=O)[O-])c(=O)n(-c2ccccc2)n1C (stereo unspecified) | 8.7% (active)
C=CCOCCN(C)C1=NS(=O)(=O)c2ccccc21 | 2.38% (inactive)
Cc1ccc(N(C(=O)C(F)(F)F)C(C(=O)NC2CCCCC2)c2ccncc2)cc1C (stereo unspecified) | 4.82% (inactive)
Cc1ccc(N2C(=O)C3CC3C2=O)cc1 (stereo unspecified) | 0% (inactive)
O=C(c1ccncc1)c1ccc([N+](=O)[O-])cc1 | 0.73% (inactive)
COc1cc(OC)cc(C(=O)Nc2ccc(S(=O)(=O)Nc3cc(C)on3)cc2)c1 | 3.99% (inactive)
COC(=O)C(C)NC(=O)COc1ccc2ccccc2c1 (stereo unspecified) | 1.01% (inactive)
CN(CCc1cnn(C)c1)Cc1cn(C)nc1-c1ccccc1F | 0.12% (inactive)
Cn1c(=O)c2c(ncn2CC(=O)N/N=C/c2cn[nH]c2-c2ccc(F)cc2)n(C)c1=O | 1.49% (inactive)
CC(=O)c1c(Nc2ccccc2)sc(C(=O)c2ccccc2)c1C | 13.4% (active)
O=C(CCC(=O)OCc1ccc(Cl)cc1)Nc1ccccc1 | -0.63% (inactive)
COc1ccc(C(CC(=O)O)NC(=O)Cc2ccccc2)cc1 (stereo unspecified) | 0.54% (inactive)
O=C1c2cccc(OCC(=O)N3N=C(c4cccs4)CC3c3ccc(F)cc3)c2CCN1Cc1ccccc1 (stereo unspecified) | 9.86% (active)
Cc1cc(NC(=O)COC(=O)COc2ccc(Cl)cc2C)c([N+](=O)[O-])cc1C | 10.1% (active)
COc1ccc(/C=C/C(=O)c2ccc(NS(=O)(=O)c3ccc(C)cc3)cc2)cc1O | 11.1% (active)
Cc1ccccc1CN1C[C@@H]2C[C@@H](c3ccc4nsnc4c3)N3CCC[C@@]23C1=O | 1.56% (inactive)

Compound | inhibition
CCC(C)(C)NC(=O)/C=C/c1cc(OC)c(OC)c(S(=O)(=O)N2CCc3ccccc32)c1 | 9.06% (active)
COCCNC(=O)C(c1ccc(O)cc1)N(C(=O)CCC(=O)Nc1nccs1)c1ccc(C)cc1 (stereo unspecified) | 0.98% (inactive)
COc1ccc(CCNC(=O)CC2SC(=Nc3cc(C)cc(C)c3)NC2=O)cc1OC (stereo unspecified) | 1.51% (inactive)
CN(C)c1ccnc(Nc2ccc(F)cc2)c1C#N | 0.51% (inactive)
CCn1c(SCC(=O)N/N=C/C=C/c2ccccc2[N+](=O)[O-])nnc1-c1ccccc1 | 0.99% (inactive)
COc1ccc(C2C(C(C)=O)=C(O)C(=O)N2CCc2c[nH]c3ccccc23)cc1 (stereo unspecified) | 3.37% (inactive)
NS(=O)(=O)c1ccc(NC(=O)COC(=O)CCc2c[nH]c3ccccc23)cc1 | 1.13% (inactive)
CCc1cccc2c(=O)c(C(=O)NCCCOC)c[nH]c12 | 3.16% (inactive)
COc1cc(/C=N/O)cc(Br)c1OCc1cccc(Cl)c1 | 9.47% (active)
C(=N\N1CCN(c2ccccn2)CC1)/C1=C(N2CCOCC2)C(=C/c2ccccc2)/CC1 | -0.25% (inactive)
CC(=O)Nc1ccc(Sc2ccccc2C(=O)N2CCCC2)cn1 | 1.82% (inactive)
CCC1(C)Cc2c(sc3nc(SC)nc(N)c23)CO1 (stereo unspecified) | 1.97% (inactive)
CCCSc1nc(NCc2ccco2)c2c3c(sc2n1)COC(C)(CC)C3 (stereo unspecified) | 13.4% (active)
CSc1ncccc1C(=O)Nc1nc2ccc(F)cc2s1 | 2.36% (inactive)
COc1ccc(-c2nnc(SC(=O)N3c4ccccc4Sc4ccccc43)o2)cc1 | 8.49% (active)
Cc1ccc(-c2noc(CSc3nnc(-c4ccncc4)n3-c3ccc(F)cc3)n2)cc1 | 2.42% (inactive)
Cc1ccc(NC(=O)CN(C)CC(=O)Nc2cccc(F)c2)cc1[N+](=O)[O-] | 1.7% (inactive)
O=C(NCc1ccccc1)C1=C[C@@H](C2CCCCC2)C[C@@H](OCc2ccc(CO)cc2)O1 | 16.7% (active)
N#Cc1c(C(F)(F)F)cc(-c2ccc(Cl)cc2)nc1SCC(=O)O | 2.99% (inactive)
